Screening results (PubChem)
The sample as a whole holds a higher share of hits than the screen did.
HT1080 IDH1KD tx = qHTS for induction of synthetic lethality in tumor cells producing 2HG: qHTS for the HT-1080-IDH1KD cell line. 360,000 compounds, 2% hits. AID 686971, 2013. Potency, µM (titrated, usually from 46.1 µM), actives largely listed as cytotoxic. HT-1080 IDH1 knockdown viability, ATP luminescence, 48 h
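Using the IDH1-knockdown HT-1080 line run in the same batch and compound series as the NT line, viability after 48 h at 37 °C was determined by CellTiter-Glo luminescence and expressed as % activity.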
DT40 TDP1 no CPT = qHTS for Inhibitors of human tyrosyl-DNA phosphodiesterase 1 (TDP1): qHTS in cells in absence of CPT. DT40 Tdp1-/- hTDP1 cells, no CPT, ATP luminescence, 48 h. Potency, µM (titrated, usually from 46.2 µM), usual class: inhibitors. 420,000 compounds, 15% hits. AID 686978, 2013; further: nearly all actives have a fitted effect of over 55% in size
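Luminescent ATP content (CellTiter-Glo) served as the growth readout. Knockout chicken DT40 cells expressing human TDP1 were exposed to compounds without camptothecin for a minimum 48 hr at 37 °C.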
HT1080-NT tox = qHTS for induction of synthetic lethality in tumor cells producing 2HG: qHTS for the HT-1080-NT fibrosarcoma cell line | Potency, µM (top dose mostly 46.1 µM), actives largely listed as cytotoxic | HT-1080-NT fibrosarcoma viability, CellTiter-Glo ATP luminescence, 48 h | 360,000 compounds, 1.6% hits;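 further: NT is the 2HG producing partner of a matched IDH1 knockdown line; nearly all actives have a fitted effect of over 55% in size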
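750 cells/well, RPMI + 5% FBS; 2 h settle, compound pin-transfer, 48 h at 37 degrees C. CellTiter-Glo 10 min RT, luminescence. Normalized to DMSO and media-only wells.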
TDP1 cell CPT = qHTS for Inhibitors of human tyrosyl-DNA phosphodiesterase 1 (TDP1): qHTS in cells in presence of CPT | chicken DT40 Tdp1-/-;hTDP1 cells + 20 nM CPT, ATP luminescence, 48 h | AID 686979, 2013 | 420,000 compounds, 12% hits | Potency, µM (top dose mostly 46.2 µM), actives largely listed as inhibitors; further: nearly all actives have a fitted effect of over 55% in size
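Cell growth measured by CellTiter-Glo luminescence after a minimum 48 h, 37 C compound exposure with 20 nM CPT in Tdp1-knockout DT40 cells stably expressing hTDP1, seeded 400/well; qHTS titration format.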
12-LOX inh = Primary qHTS assay for inhibitors of human arachidonate 12S-lipoxygenase (ALOX12): Round 2; Polyunsaturated fatty acid lipoxygenase ALOX12 (Homo sapiens), P18054; purified 12hLO, xylenol orange hydroperoxide absorbance; Potency, µM (series often up to 108 µM), most hits filed as inhibitors; 580,000 compounds, 1.1% hits
Target sequence (P18054 whole entry, looked up): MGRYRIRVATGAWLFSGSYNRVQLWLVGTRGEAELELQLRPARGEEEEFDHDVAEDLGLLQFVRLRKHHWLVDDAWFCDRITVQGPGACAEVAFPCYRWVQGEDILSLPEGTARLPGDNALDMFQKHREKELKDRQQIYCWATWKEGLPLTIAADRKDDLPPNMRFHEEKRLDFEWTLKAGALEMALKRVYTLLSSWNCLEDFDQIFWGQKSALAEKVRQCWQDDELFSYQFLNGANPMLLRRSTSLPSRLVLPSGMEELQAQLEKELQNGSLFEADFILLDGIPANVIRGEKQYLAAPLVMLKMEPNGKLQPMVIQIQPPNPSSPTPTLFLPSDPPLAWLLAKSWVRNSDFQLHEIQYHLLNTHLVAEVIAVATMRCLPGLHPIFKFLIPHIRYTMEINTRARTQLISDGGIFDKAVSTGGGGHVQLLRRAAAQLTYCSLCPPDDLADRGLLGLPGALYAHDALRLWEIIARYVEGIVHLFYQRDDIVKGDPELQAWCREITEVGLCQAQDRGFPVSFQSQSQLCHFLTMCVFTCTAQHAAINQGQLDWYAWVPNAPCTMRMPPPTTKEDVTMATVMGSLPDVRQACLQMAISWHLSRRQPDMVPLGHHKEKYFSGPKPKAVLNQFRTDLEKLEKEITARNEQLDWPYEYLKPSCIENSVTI
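Purified human 12hLO at 150 nM in 25 mM Hepes, 0.01% Triton X-100, pH 7.0, preincubated 15 min at room temperature with compound. Reaction started with 40 uM arachidonic acid, 30 min at room temperature. Hydroperoxide measured by Fe-xylenol orange, 573/405 nm absorbance ratio.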
IL1B secr inh = qHTS for Inhibitors of Inflammasome Signaling: IL-1-beta AlphaLISA Primary Screen | activity change, % at 57.5 µM | THP-1 LPS/ATP IL-1B secretion, AlphaLISA, 16 h; active compounds read low | AID 743279, 2014 | 360,000 compounds, 4.7% hits; in the data active means activity change below about -50%; inconclusive means mostly about -30% to -49%
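Secreted IL-1B measured by AlphaLISA bead assay after 16 h compound exposure of THP-1 cells; compounds (final up to 57.5 uM) added 1 h before LPS (250 ng/mL) and ATP (1.25 mM) stimulation; lower signal means less secretion.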
A number is an active result; . = inactive; ? = inconclusive; / = no result given; [ ] = another dose, or the depositor's remark. Unless noted, the call rests on the fitted dose curve; in most records, active means well fitted curve in the direction sought with a large enough effect; inconclusive means small, poorly fitted or top-dose-only effect, or another doubt; inactive means no such curve, though single readings can be large; an effect the other way counts as inactive or inconclusive.

SMILES	HT1080 IDH1KD tx	DT40 TDP1 no CPT	HT1080-NT tox	TDP1 cell CPT	12-LOX inh	IL1B secr inh
CCOc1ccccc1CN1CC[C@H](c2n[nH]c(C)n2)[C@H](NC(=O)C2CCOCC2)C1	/	/	/	/	.	/
CN(C)c1ccccc1-c1cc(NC=O)c2ncc(-c3cccc(C(F)(F)F)c3)n2c1	29.1µM	23.1µM	?	?	?	-73.7
N#Cc1ccc(CN2C[C@@H]3C[C@H]2C(=O)N(Cc2ccccc2)c2ccccc2O3)cc1	/	/	/	/	.	/
Cc1ccc(C2=NN(S(C)(=O)=O)C(c3ccc4c(c3)OCO4)C2)cc1 (stereo not drawn)	.	13µM	.	20.6µM	.	.
Nc1ccccc1SC(CC(=O)c1ccccc1)c1ccccc1 (stereo not drawn)	?	13µM	?	?	/	.
Cc1cccc(N2CCN(C(=O)c3ccccc3OCc3c(C)noc3C)CC2)c1C	.	16µM	.	18µM	?	?
c1ccc2c(c1)CCN(Cc1ccc3c(c1)CNCCO3)C2	/	/	/	/	.	/
NNC(=O)CCCCCCCCCCOCCCCO	.	13µM	.	.	.	.
CNC(=S)N/N=C(\C)c1cccc([N+](=O)[O-])c1	.	2.91µM	.	1.3µM	?	.
Cc1ccc(NC(=O)CN2C(=O)NC(c3ccc(Cl)cc3)C3=C2COC3=O)cc1 (stereo not drawn)	/	/	/	/	11µM	/
CCOc1ccc(NC(=O)N2CC=C(c3c[nH]c4ccccc34)CC2)cc1	/	2.3µM	/	3.7µM	.	/
O=C(O)CCC(=O)N1Cc2ccccc2CC2(CCCCN2CC2CCCC2)C1 (stereo not drawn)	/	/	/	/	.[6.33 µM]	/
COC(=O)N1CCC2(CCCN(Cc3ccc(C#N)cc3)C2)CC1	/	?	/	.	.	/
CCCn1cnc2nc(COc3cc(NC(=O)COc4ccc(C)c(C)c4)ccc3C)cc(=O)n21	/	/	/	/	.	/
CCCc1nc2c([nH]1)c(=O)n(C)c(=O)n2C	.	?	?	.	.	.
CCn1nc(C(=O)NC2CCN(Cc3ccccc3)C2)c2ccccc2c1=O (stereo not drawn)	/	/	/	/	.	/
CCC(=O)NC(c1ccc(OC)cc1)c1cc(Cl)c2cccnc2c1O (stereo not drawn)	?	6.5µM	.	5.8µM	.	.
Cc1ccc2c(c1)C=CC(C)(C)S2=O (stereo not drawn)	.	.	.	.	.	.
CCC(=O)Nc1ccc(C(C)NCc2ccsc2)cc1 (stereo not drawn)	/	/	/	/	.	/
CC1(C(=O)NCc2ccccc2)Cc2c(-c3ccc4c(c3)OCO4)ccnc2O1 (stereo not drawn)	?	0.82µM	?	0.651µM	.	.
O=C(c1cc(S(=O)(=O)N2CCOCC2)c(Cl)cc1Cl)N1CCCCC1	.	.	.	.	.	.
O=S(=O)(Nc1ccc2c(c1)nc1n2CCN(Cc2ccccc2)C1)c1ccccc1	.	23.1µM	.	23.1µM	.	.
COCCN1CC(CO)C2(CCN(Cc3ccc(Cl)c(F)c3)CC2)C1 (stereo not drawn)	/	/	/	/	.	/
Cc1cccc(C(=O)Nc2ccc(C(=O)OCc3cc(=O)n4c(C)csc4n3)cc2)c1	/	16µM	/	?	?	/
CC1(C)Cc2ccccc2-c2nc(NCCCO)n(-c3ccccc3)c(=O)c21	.	15µM	.	23µM	.	.
SMILES	HT1080 IDH1KD tx	DT40 TDP1 no CPT	HT1080-NT tox	TDP1 cell CPT	12-LOX inh	IL1B secr inh
CC(C)CCSc1nc2c(c(=O)[nH]c(=O)n2C)n1C(C)C	/	/	/	/	.	/
CN(C)C1(Cc2cc(COc3ccccc3)on2)COC1	/	/	/	/	.	/
CCOc1ccc(C(=O)N2CCS(=O)CC2)cc1OC	/	/	/	/	.	/
COc1ccc(-c2nc(Cn3c(SCc4ccc(F)cc4)nc4cccnc43)c(C)o2)cc1	/	2.59µM	/	2.91µM	.	/
C[C@H]1CCC(=O)N(CCSc2ccc(Br)cc2)CC1	.	17.8µM	.	15.8µM	.	.
CCOc1ccc(CNC(=O)Cn2nc(C)c3nn(-c4ccc(Cl)cc4)c(C)c3c2=O)cc1OC	/	18µM	/	?	?	/
O=C1C2C3C=CC(CNS(=O)(=O)c4ccccc4)(O3)C2C(=O)N1c1ccc(Cl)cc1 (stereo not drawn)	.	?	.	26µM	.	.
O=C(Nc1ccncc1)C1CCCN(S(=O)(=O)c2cccc3cccnc23)C1 (stereo not drawn)	?	1.64µM	3.26µM	1.84µM	.	.
O=C(c1ccc(F)cc1)c1cn(Cc2ccccc2F)c2cc3c(cc2c1=O)OCCO3	/	21µM	/	?	.	/
CC(=O)Nc1cccc(-c2ccnc3c2CC(C)(C(=O)NCc2cccs2)O3)c1 (stereo not drawn)	1.6µM	4.1µM	?	?	.	.
CN(C(=O)/C=C/c1ccc([N+](=O)[O-])s1)c1ccccc1	?	5.2µM	.	10µM	.	-52
COc1ccccc1N1CCN(C(=O)/C=C/c2ccccc2)CC1	.	16.4µM	.	?	.	.
CCOC(=O)C1(Cc2cccc(Cl)c2)CCCN(C(=O)c2cc(C)on2)C1 (stereo not drawn)	.	21µM	.	18µM	.	.
COc1ccc(S(=O)(=O)n2nc(-c3ccc(Cl)cc3)cc2N)cc1OC	?	?	.	?	.	.
Cc1cc(C)nc(NC(=O)CN2C(=O)c3ccccc3S2(=O)=O)n1	.	.	.	.	.	.
Cc1cccc(NC(=S)NC(C)C(c2ccccc2)N2CCN(C)CC2)c1C (stereo not drawn)	.	25.9µM	.	?	.	-50.5
O=C(Cc1ccc(F)cc1)N1CCN(C(=O)c2nnn3c2COC(c2ccc(Cl)cc2)C3)CC1 (stereo not drawn)	/	/	/	/	.	/
Cn1nnnc1SCC(=O)N1N=C(c2ccc(Cl)cc2)CC1c1ccco1 (stereo not drawn)	.	16µM	.	21µM	?	.
